Assay results from PubChem BioAssay AID2807 (Vanderbilt High Throughput Screening Facility, 2010).
Results with a measured potency or affinity are listed apart. Calls of active or inactive are those of the source. No rule for the calls is given here.

target: Metabotropic glutamate receptor 4 (Homo sapiens) (UniProt Q14833); assay: PubChem AID 2807; conditions: CHO hmGluR4/Gqi5 calcium mobilization, PAM potentiation; series mostly up to 30 µM
Sequence (Q14833 whole entry, looked up): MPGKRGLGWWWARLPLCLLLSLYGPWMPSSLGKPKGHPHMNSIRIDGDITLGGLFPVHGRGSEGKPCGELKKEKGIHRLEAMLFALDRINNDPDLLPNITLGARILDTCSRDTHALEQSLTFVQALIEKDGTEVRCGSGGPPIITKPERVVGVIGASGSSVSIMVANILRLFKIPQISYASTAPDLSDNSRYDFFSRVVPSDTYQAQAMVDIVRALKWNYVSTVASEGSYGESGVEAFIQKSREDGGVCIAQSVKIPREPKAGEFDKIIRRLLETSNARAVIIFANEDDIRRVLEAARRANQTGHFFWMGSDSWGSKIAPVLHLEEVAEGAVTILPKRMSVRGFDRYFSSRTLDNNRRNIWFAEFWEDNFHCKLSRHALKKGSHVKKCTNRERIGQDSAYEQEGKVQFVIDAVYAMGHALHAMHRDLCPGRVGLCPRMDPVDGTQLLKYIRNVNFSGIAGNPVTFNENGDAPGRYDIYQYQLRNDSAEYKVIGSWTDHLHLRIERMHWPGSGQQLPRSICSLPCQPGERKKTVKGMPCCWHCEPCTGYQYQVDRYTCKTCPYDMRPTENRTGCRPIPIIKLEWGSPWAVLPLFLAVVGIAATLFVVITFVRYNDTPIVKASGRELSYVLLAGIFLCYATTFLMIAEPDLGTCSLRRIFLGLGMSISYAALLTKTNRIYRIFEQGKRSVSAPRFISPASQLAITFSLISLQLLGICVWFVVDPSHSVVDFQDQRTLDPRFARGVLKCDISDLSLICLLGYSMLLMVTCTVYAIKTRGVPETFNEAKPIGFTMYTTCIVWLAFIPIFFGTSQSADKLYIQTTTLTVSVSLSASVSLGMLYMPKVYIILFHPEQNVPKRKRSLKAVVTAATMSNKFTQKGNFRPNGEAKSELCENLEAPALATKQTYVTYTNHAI

outcome, inactive:
O=C(Nc1ccc(Cl)c(Cl)c1)c1cnccn1
O=C(Nc1ccc(Cl)c(Cl)c1)C1CCCCC1
O=C(Nc1ccc(Cl)c(Cl)c1)c1ccccc1
O=C(Nc1ccc(Cl)c(Cl)c1)c1ccc(-c2ccccc2)o1
O=C(Nc1ccc(Cl)c(Cl)c1)c1cc2ccccc2o1
Cn1cccc1C(=O)Nc1ccc(Cl)c(Cl)c1
